According to PubChem BioAssay (NCATS):
Several values for one entry are separate records, joined by “and”; a condition that tells them apart may be missing. Equal entries are not always repeated. Inconclusive results are not listed. More than one record can exist for a structure, and the calls need not agree. Activity calls are given as the source filed them. Unless noted, calls follow the shape of the dose curve; as a rule, active = well fitted curve in the direction sought with a large enough effect; inconclusive = small, poorly fitted or top-dose-only effect, or another doubt; inactive = no such curve, though single readings can be large; an effect the other way counts as inactive or inconclusive.

How the values were obtained:
[1] = AP1 Signaling Pathway (AID 357; active = well fitted curve in either direction with a large enough effect, not every such curve was filed as active;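 also: ME-180 reporter cells stimulated with EGF at its EC50 level; % is scaled to controls: 0 for no effect and ±100 for the full control effect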); settings: ME-180 AP-1-bla reporter, EGF-induced, beta-lactamase ratio, 5 h
Summary of the method: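 In this screen, ME-180 cells in Opti-MEM with 0.5% dialyzed FBS received EC50 EGF and compound titrations for 5 h. AP-1 reporter beta-lactamase was detected via CCF4 ratio, giving AC50 for positive and negative modulators.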

[2] = NFAT Signaling Pathway (AID 444; active = well fitted curve in either direction with a large enough effect, not every such curve was filed as active;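 also: carbachol stimulus at about its EC50 of 1 µM final; % is scaled to controls: 0 for no effect and ±100 for the full control effect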); settings: Jurkat NFAT-bla M1, carbachol, beta-lactamase ratio, 5 h
Summary of the method: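 Jurkat cells carrying an NFAT-driven β-lactamase reporter and co-transfected muscarinic M1 receptor were treated with compound plus carbachol (1 uM final, an EC50 level) for 5 h at 37 °C. CCF4 loading followed for 1 h at RT; 460/530 nm ratio gave %activity.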

[3] = Stat Signaling Pathway (AID 446; active = well fitted curve in either direction with a large enough effect, not every such curve was filed as active;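 also: ME-180 cervical cancer cells given 40 pM IL-6 alongside compound; SIE-controlled beta-lactamase reporter measured as 460/530 nm FRET emission ratio; % is scaled to controls: 0 for no effect and ±100 for the full control effect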); settings: ME-180 (cervical carcinoma) SIE beta-lactamase reporter, IL-6 stimulated, 5 h
Summary of the method: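 Compound effects on IL-6-induced STAT reporter activity were measured in ME-180 cells. After overnight culture, cells were co-treated with 40 pM IL-6 for 5 hrs before beta-lactamase substrate loading at room temperature.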

[4] = target: Guanine nucleotide-binding protein G(i) subunit alpha-1 (Homo sapiens) (UniProt P63096); test: qHTS Assay for Inhibitors of RGS12 GoLoco Motif Activity (Green Fluorophore) (AID 879); settings: Galphai1/FITC-RGS12 GoLoco peptide, fluorescence polarization; series mostly up to 57.1 µM;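 also: 0% = labeled peptide with Gαi1 and full inhibition = labeled peptide alone without protein; negative values mean loss of peptide binding seen as reduced polarization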
Summary of the method: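 A drop in FITC polarization marked displacement of the FITC-tagged RGS12 GoLoco peptide (10 nM) from Gαi1 (50 nM). Compounds were incubated 10 min at room temperature in Tris pH 7.5 buffer containing 150 mM NaCl, 0.1 mM GDP and 0.05% NP40; unlabeled peptide titration served as control.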

[5] = target: Cytochrome P450 2C9 (Homo sapiens) (UniProt P11712); test: qHTS Assay for Inhibitors and Substrates of Cytochrome P450 2C9 (AID 883); settings: recombinant CYP2C9, luciferin-H luminescence, 60 min; series mostly up to 57.1 µM; also: nearly all actives have a fitted effect of over 60% in size; also: potency is read from the fitted curve at half-maximal effect
Summary of the method: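 Human CYP2C9 (10nM) hydroxylated Luciferin-H (100uM, at its KM) to luciferin in 25mM KPO4. Compound was preincubated 10 min at 37C, then NADPH regeneration started a 60 min reaction at 37C. Luminescence was read after detection reagent, normalized to 57uM sulphaphenazole.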

[6] = qHTS Assay for Identification of Small Molecule Agonists for Thrombopoietin (TPO) Signaling Pathway (AID 917); settings: TPO signaling pathway reporter cells, agonist qHTS, stimulated with TPO at its EC50; series mostly up to 38.5 µM; also: potency is read from the fitted curve at half-maximal effect
Summary of the method: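 Stimulation at the TPO EC50 (26 pM final) was used to detect activators. Ba/F3 mouse cells bearing human TPO receptor and a luciferase reporter under the Glycoprotein IIb promoter were exposed to compounds for 24 hrs at 37 C.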

[7] = target: Muscarinic acetylcholine receptor M1 (Rattus norvegicus) (UniProt P08482); test: qHTS Assay for Antagonists of Acetylcholine Muscarinic M1 Receptor: Measurement of IP-One Response (AID 944); settings: CHO-M1 cells, IP-One HTRF, antagonist mode; series mostly up to 46.1 µM; also: nearly all actives have a fitted effect of over 75% in size
Summary of the method: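 Antagonist mode with rat M1 receptor transfected into CHO cells. Compound is added first for 10 min, carbachol at its EC80 follows for 30 min, and lysis reagents then allow TR-FRET detection of accumulated IP1.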

[8] = target: Pyruvate kinase (Leishmania mexicana) (UniProt Q27686); test: qHTS Validation Assay for Inhibitors of Leishmania Mexicana Pyruvate Kinase (AID 945); also: potency is read from the fitted curve at half-maximal effect;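 as to activity change, negative = inhibition: 0% = DMSO only neutral control wells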; settings: purified L. mexicana pyruvate kinase, enzyme activity, E451W mutant enzyme; series mostly up to 57.5 µM
Summary of the method: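 An endpoint luciferase assay: 0.2 nM LmPYK E451W turns over 0.5 mM PEP with 0.1 mM ADP for 1 h at room temperature, pH 7.2, before PKLight addition. Values are normalized to DMSO-only wells.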

[9] = target: Pyruvate kinase PKM (Homo sapiens) (UniProt P14618); test: qHTS Assay for Activators of Human Muscle Pyruvate Kinase (AID 954; active = well fitted curve in the direction sought with a large enough effect, not every such curve was filed as active;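 also: 0% = uninhibited enzyme and -100% = no enzyme or full thiadiazolimine inhibition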); settings: purified human muscle pyruvate kinase, luciferase-coupled luminescence, 1 h; series mostly up to 57.5 µM
Summary of the method: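 A coupled luminescent readout tracked ATP made from ADP by purified PKM2. Final conditions included 0.1 nM enzyme, PEP and ADP at 0.5 and 0.1 mM, pH 7.2 imidazole buffer with BSA, and a one-hour room-temperature reaction.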

[10] = target: alpha-glucosidase (Oryza sativa, rice) (UniProt Q653V4); test: Counterscreen for Glucocerebrosidase Inhibitors: qHTS Assay for Rice alpha-Glucosidase at pH 5.0 (AID 997); settings: rice alpha-glucosidase enzyme activity; series mostly up to 76.9 µM;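 also: 0% = full activity with enzyme and -100% = basal without enzyme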
Summary of the method: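 Endpoint fluorogenic assay at pH 5.0: compounds (0.7 nM to 77 uM) titrated against 4 nM rice enzyme and 400 uM 4-MU-alpha-glucoside for 20 min at room temperature; NaOH/glycine stop, read ex 365/em 440 nm, Hill-fitted AC50.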

[11] = target: Ubiquitin carboxyl-terminal hydrolase 1 (Homo sapiens) (UniProt O94782); test: Inhibitors of USP1/UAF1: Pilot qHTS (AID 504865); settings: purified USP1/UAF1, Ub-rhodamine cleavage fluorescence; series mostly up to 114 µM;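 also: rhodamine fluorescence freed from ubiquitin-rhodamine substrate followed over time; top concentration of the series differs between compounds; % is scaled to controls: 0 for no effect and ±100 for the full control effect; nearly all actives have a fitted effect of over 35% in size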
Summary of the method: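 USP1/UAF1 complex at 1 nM preincubated 15 min at room temperature with compound, then Ub-Rho substrate added at 150 nM final. Fluorescence (480/540 nm) read kinetically in 50 mM HEPES pH 7.8, 0.5 mM EDTA, 1 mM TCEP, 0.1 mg/ml BSA, 0.01% Tween-20.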

[12] = Primary qHTS for inhibitors of nuclear receptor binding SET domain protein 2 (NSD2) in an isogenic RCH-ACV NSD2 p.E1099K mutant (9B) (AID 1645876); settings: RCH-ACV NSD2 E1099K (9B) viability, CellTiter-Glo, 72 h; series mostly up to 44.9 µM; also: % is scaled to controls: 0 for no effect and ±100 for the full control effect; nearly all actives have a fitted effect of over 70% in size
[13] = Primary qHTS for inhibitors of nuclear receptor binding SET domain protein 2 (NSD2) in an RCH-ACV wild type WT cells (2C) (AID 1645877); settings: RCH-ACV (leukaemia line) NSD2 WT (2C) viability, CellTiter-Glo, 72 h; series mostly up to 44.9 µM; also: % is scaled to controls: 0 for no effect and ±100 for the full control effect; nearly all actives have a fitted effect of over 70% in size
[14] = target: Glutathione peroxidase 1 (Homo sapiens) (UniProt P07203); test: Primary qHTS Assay for Inhibitors of Recombinant Selenoprotein Glutathione Peroxidase 1 (GPX1) (AID 1845191); settings: recombinant GPX1, GR-coupled NADPH fluorescence, 15 min; series mostly up to 48.8 µM; also: % is scaled to controls: 0 for no effect and ±100 for the full control effect; nearly all actives have a fitted effect of over 65% in size
Summary of the method: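 GPX1 10 nM, GR 100 nM, GSH 1 mM, NADPH 0.5 mM, CHP 0.5 mM (final). 30-min cpd preincubation, RT. Ex340/Em450 read t=0, t=15 min.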

[15] = target: Cytochrome P450 3A4 (Homo sapiens) (UniProt P08684); test: qHTS Assay for Inhibitors and Substrates of Cytochrome P450 3A4 (AID 884); settings: recombinant CYP3A4, Luciferin-PPXE luminescence; series mostly up to 57.1 µM; also: nearly all actives have a fitted effect of over 50% in size; also: potency is read from the fitted curve at half-maximal effect; as to activity change, negative = inhibition: % is scaled to controls: 0 for no effect and ±100 for the full control effect
Summary of the method: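 Luminescent readout of luciferin produced by CYP3A4 (20 nM) dealkylation of Luciferin-PPXE, 25 uM (its KM). NADPH-driven reaction ran 60 min at RT after 10 min compound preincubation; data scaled to 57 uM ketoconazole as 100% inhibition.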

[16] = target: Cytochrome P450 3A4 (Homo sapiens) (UniProt P08684); test: qHTS Assay for Activators of Cytochrome P450 3A4 (AID 885); settings: recombinant CYP3A4, Luciferin-PPXE luminescence, 60 min; series mostly up to 57.1 µM; also: nearly all actives have a fitted effect of over 65% in size; also: potency is read from the fitted curve at half-maximal effect
Summary of the method: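 CYP3A4 activity: Luciferin-PPXE O-dealkylation, 25uM substrate, 200mM KPO4, RT throughout. Read-out is luciferase luminescence; higher values reflect activation.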

[17] = target: Cytochrome P450 2D6 (Homo sapiens) (UniProt P10635); test: qHTS Assay for Inhibitors and Substrates of Cytochrome P450 2D6 (AID 891); settings: recombinant CYP2D6, luciferin-ME EGE luminescence; series mostly up to 57.1 µM; also: potency is read from the fitted curve at half-maximal effect; nearly all actives have a fitted effect of over 60% in size
Summary of the method: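 Luminescent read-out of luciferin formed by 5 nM human CYP2D6 demethylating 30 uM Luciferin-ME EGE (Km level) over 60 min at room temperature after NADPH regeneration addition. Data normalized to full inhibition by 1.43 uM quinidine.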

Cytochrome P450 2C9 (Homo sapiens), sequence (P11712 whole entry, looked up): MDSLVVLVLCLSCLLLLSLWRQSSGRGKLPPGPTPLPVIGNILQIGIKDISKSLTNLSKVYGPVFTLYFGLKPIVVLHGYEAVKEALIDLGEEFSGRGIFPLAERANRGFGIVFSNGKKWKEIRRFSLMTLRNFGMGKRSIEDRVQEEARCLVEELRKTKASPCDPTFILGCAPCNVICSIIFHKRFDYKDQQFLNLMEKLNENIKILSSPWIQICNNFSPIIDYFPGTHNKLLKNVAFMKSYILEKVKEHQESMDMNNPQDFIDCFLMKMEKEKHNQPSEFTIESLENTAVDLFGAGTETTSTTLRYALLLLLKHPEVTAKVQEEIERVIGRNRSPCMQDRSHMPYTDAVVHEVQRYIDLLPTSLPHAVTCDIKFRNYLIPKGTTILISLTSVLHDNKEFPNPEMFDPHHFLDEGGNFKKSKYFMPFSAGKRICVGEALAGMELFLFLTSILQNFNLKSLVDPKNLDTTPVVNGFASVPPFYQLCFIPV
Ubiquitin carboxyl-terminal hydrolase 1 (Homo sapiens), sequence (O94782 whole entry, looked up): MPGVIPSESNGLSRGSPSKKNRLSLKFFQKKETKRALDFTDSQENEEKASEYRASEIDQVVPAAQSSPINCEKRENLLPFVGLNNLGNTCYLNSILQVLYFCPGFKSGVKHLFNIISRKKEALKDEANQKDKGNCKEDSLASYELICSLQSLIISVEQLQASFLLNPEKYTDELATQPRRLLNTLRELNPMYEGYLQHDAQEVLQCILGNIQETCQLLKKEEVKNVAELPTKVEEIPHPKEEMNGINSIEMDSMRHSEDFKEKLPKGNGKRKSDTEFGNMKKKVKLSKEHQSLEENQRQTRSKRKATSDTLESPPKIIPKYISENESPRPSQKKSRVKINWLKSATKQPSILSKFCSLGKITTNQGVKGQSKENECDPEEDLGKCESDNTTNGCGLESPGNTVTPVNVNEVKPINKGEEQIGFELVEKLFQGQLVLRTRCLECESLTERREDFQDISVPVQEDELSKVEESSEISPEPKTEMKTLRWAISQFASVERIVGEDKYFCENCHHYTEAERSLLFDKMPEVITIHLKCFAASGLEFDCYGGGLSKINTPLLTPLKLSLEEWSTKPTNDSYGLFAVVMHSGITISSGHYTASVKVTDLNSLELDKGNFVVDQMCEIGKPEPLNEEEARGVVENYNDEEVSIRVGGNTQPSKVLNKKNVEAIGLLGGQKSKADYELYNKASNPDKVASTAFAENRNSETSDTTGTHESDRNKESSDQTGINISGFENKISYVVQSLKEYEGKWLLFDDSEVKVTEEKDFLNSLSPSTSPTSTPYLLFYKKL
Guanine nucleotide-binding protein G(i) subunit alpha-1 (Homo sapiens), sequence (P63096 whole entry, looked up): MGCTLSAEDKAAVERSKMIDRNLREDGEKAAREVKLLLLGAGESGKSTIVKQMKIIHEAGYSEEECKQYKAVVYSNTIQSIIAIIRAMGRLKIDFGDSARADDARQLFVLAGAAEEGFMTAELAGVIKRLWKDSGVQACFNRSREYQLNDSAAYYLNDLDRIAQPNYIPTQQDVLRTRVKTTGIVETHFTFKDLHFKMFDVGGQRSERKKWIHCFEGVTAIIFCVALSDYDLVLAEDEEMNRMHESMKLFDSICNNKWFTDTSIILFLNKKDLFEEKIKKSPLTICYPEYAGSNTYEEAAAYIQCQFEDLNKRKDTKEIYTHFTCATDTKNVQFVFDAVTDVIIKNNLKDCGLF
Pyruvate kinase PKM (Homo sapiens), sequence (P14618 whole entry, looked up): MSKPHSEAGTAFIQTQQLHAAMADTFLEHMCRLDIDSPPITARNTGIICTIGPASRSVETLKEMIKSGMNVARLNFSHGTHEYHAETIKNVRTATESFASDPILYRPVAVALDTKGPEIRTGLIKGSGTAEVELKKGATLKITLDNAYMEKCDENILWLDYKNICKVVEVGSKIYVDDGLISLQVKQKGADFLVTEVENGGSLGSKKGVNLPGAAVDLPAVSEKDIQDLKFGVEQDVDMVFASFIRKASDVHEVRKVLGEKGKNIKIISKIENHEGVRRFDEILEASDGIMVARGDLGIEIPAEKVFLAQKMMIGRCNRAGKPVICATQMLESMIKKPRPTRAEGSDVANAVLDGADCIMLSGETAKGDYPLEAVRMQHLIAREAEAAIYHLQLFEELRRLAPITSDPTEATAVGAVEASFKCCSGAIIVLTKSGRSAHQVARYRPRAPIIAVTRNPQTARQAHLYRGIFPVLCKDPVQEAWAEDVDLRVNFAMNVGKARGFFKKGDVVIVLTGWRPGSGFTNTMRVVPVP
Cytochrome P450 3A4 (Homo sapiens), sequence (P08684 whole entry, looked up): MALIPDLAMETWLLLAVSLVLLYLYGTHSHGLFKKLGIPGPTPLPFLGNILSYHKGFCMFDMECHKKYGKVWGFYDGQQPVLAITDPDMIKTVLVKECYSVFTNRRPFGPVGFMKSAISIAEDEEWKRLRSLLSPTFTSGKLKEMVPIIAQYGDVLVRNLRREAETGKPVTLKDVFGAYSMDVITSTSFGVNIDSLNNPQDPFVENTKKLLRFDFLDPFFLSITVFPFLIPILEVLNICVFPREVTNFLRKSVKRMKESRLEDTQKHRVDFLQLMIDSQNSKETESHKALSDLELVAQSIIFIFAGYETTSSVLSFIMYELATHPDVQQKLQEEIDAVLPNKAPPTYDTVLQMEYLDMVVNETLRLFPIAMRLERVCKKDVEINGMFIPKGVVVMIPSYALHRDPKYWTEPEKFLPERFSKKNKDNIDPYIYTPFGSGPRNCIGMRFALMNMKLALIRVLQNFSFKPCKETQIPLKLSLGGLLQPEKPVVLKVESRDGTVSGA
Pyruvate kinase (Leishmania mexicana), sequence (Q27686 2-499 E452W): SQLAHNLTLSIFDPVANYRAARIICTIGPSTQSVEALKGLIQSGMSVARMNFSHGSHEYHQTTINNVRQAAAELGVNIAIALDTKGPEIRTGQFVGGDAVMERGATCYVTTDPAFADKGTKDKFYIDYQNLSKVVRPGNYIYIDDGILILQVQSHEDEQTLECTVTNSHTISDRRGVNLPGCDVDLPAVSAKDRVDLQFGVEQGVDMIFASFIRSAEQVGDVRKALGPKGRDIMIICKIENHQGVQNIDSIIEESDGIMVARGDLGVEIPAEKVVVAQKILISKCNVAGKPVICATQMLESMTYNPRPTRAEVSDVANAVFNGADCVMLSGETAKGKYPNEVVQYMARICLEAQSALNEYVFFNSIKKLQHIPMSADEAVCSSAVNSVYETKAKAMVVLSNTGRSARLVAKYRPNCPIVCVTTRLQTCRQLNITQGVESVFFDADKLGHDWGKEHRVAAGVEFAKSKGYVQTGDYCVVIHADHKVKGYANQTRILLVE
Muscarinic acetylcholine receptor M1 (Rattus norvegicus), sequence (P08482 whole entry, looked up): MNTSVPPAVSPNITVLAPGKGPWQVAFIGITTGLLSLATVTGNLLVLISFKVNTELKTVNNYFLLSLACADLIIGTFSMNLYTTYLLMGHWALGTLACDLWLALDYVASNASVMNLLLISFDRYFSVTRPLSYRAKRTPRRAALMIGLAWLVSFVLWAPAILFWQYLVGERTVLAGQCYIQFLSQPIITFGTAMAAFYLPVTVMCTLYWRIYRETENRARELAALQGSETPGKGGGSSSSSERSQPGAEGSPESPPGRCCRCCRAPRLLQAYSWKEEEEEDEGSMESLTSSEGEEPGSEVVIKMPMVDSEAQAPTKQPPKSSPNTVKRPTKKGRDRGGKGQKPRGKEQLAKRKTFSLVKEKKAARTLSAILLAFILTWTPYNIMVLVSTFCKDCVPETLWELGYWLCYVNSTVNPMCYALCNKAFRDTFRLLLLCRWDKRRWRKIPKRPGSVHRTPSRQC
Glutathione peroxidase 1 (Homo sapiens), sequence (P07203 whole entry, looked up): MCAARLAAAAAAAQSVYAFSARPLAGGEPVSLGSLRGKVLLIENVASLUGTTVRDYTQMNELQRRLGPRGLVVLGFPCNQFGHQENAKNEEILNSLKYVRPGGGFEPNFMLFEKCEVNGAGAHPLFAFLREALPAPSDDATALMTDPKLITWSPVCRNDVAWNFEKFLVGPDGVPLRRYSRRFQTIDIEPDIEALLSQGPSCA
Cytochrome P450 2D6 (Homo sapiens), sequence (P10635 whole entry, looked up): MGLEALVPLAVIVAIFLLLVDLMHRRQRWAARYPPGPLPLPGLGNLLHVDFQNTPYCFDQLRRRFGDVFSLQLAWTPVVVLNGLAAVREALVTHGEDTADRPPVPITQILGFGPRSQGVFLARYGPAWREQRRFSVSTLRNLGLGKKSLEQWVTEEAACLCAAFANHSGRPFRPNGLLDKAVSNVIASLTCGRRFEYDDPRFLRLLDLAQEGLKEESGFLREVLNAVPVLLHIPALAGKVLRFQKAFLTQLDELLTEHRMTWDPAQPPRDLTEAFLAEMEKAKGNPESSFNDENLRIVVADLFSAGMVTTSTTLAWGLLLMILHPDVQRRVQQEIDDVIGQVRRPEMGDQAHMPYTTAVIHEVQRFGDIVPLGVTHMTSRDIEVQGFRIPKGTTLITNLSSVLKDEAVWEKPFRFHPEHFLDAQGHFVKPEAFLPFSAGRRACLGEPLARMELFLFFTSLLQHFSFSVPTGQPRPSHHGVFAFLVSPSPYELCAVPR

CC(C)NC[C@@H](O)COc1ccc(CCOCC2CC2)cc1
active: Potency [5] 0.631 µM
inactive: activity change, negative = inhibition ([1]; at 17.2 µM (top of the series)) -7.61% | activity change, negative = inhibition ([1]; at 38 µM (top of the series)) 1.38% | activity change, negative = inhibition ([2]; at 17.2 µM (top of the series)) -13.9% | activity change, negative = inhibition ([2]; at 38 µM (top of the series)) 5.51% | activity, negative = inhibition ([3]; at 17.2 µM (top of the series)) 9.37% | activity, negative = inhibition ([3]; at 38 µM (top of the series)) 21.1% | outcome [4] | Potency [6] | Potency [7] | Potency [8] | outcome [9] | outcome [10] | Potency [11]

Cc1ccc(NS(=O)(=O)c2cc3c(cc2F)NC(=O)CC3)cc1Cl
inactive: Potency [12] | Potency [13] | Potency [14]

O[C@@H](c1ccccc1)C1CCN(CCc2ccccc2)CC1
active: Potency [16] 15.8 µM
inactive: Potency [15]

C[C@@H]1Nc2ccc(Cl)cc2S(=O)(=O)N1
inactive: Potency [11]

N[C@@H](Cn1cc(F)c(=O)[nH]c1=O)C(=O)O
inactive: Potency [11]

COc1ccccc1N1CCN(C[C@@H]2CN3C(=O)N(C)c4ccccc4C3=N2)CC1
inactive: Potency [5] | Potency [16] | Potency [11]

CCC(C)(C)N=C(NC#N)Nc1cccnc1
active: Potency [15] 5.01 µM
inactive: Potency [16] | Potency [11]

Cc1cccc(/C=C\c2ccccc2)n1
active: Potency [17] 0.794 µM | Potency [6] 2 µM | Potency [8] 15.8 µM
inactive: activity change, negative = inhibition ([1]; at 38 µM (top of the series)) -0.643% | activity change, negative = inhibition ([2]; at 38 µM (top of the series)) -3.22% | outcome [4] | Potency [16] | Potency [7] | outcome [9] | outcome [10]
inactive and 3.98 µM (active): Potency [5]

NS(=O)(=O)c1cc2c(cc1Cl)N[C@@H]([C@@H]1C[C@@H]3C=C[C@H]1C3)NS2(=O)=O
inactive: activity change, negative = inhibition ([1]; at 38 µM (top of the series)) -0.109% | activity change, negative = inhibition ([2]; at 38 µM (top of the series)) 4.22% | outcome [4] | Potency [6] | Potency [8] | outcome [9] | outcome [10]

C[C@H]1COC(=O)[C@H](Cc2ccccc2)NC(=O)[C@@H](C)COC(=O)[C@H](Cc2ccccc2)NC1=O
inactive: activity change, positive = activation [16] -42.5% [at 11.4 µM]
